Reference: PubChem BioAssay AID1063 (University of Pittsburgh Molecular Library Screening Center, 2008)
Values joined by “and” are separate entries in the source; they are usually repeats but may differ in a detail not shown here. Identical values can stand only once. Hit rate of the full screen: of about 200,000 compounds, about 18,000 (9%) were called active. Rule as the data show it: active = inhibition above about 50%; inactive = the rest. This excerpt belongs to a sample that is enriched for actives.

Test: Leishmania major promastigote growth inhibition, primary screen (AID 1063);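 also: promastigotes grown with compound for 44 hours at 28 °C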
Conditions: Leishmania major promastigotes, resazurin fluorescence viability; at 10 µM; active compounds read high

Compound	inhibition
Cc1ccc(C(=O)C[n+]2cc(-c3ccccc3)n3c2CCCCC3)cc1	101% (active) and 100% (active)
Cc1cc(C)nc(Nc2cc([N+](=O)[O-])ccc2C)n1	2.27% (inactive)
O=C(N/N=C/c1ccc([N+](=O)[O-])o1)c1cn(-c2ccccc2)nc1-c1ccc(F)cc1	63.2% (active)
Cc1cc(NC(=O)/C=C/C(=O)N(CC(=O)NC2CCCC2)c2ccc(F)cc2)no1	5.25% (inactive)
O=C(NCc1ccc2c(c1)OCO2)c1ccc2c(c1)C(=O)N(CC1CCCO1)C2=O (stereo not given)	-1.97% (inactive)
CS(=O)(=O)N(Cc1ccc(Cl)cc1)c1ccc(C(=O)NCCSCc2ccco2)cc1	53.3% (active)
Cc1cccc(C2=N/C(=C/c3cccs3)C(=O)O2)c1	1.4% (inactive)
Cn1c(C(=O)NCCN2CCc3ccccc3C2)cc2c(=O)[nH]c3ccccc3c21	11.6% (inactive)
Cc1cccc(NC(=S)NCCc2ccc(F)cc2)c1C	28.5% (inactive)
CC(C)c1nccn1S(=O)(=O)c1cc([N+](=O)[O-])ccc1Cl	25.1% (inactive)
O=C(N/N=C/c1cc2c(cc1Br)OCO2)C1COc2ccccc2O1 (stereo not given)	38% (inactive)
Cc1ccccc1-c1nnc(SCC(=O)NCc2ccc3c(c2)OCO3)n1C	-5.07% (inactive)
O=[N+]([O-])c1ccc2c(c1)C(N1CCOCC1)/C(=C/C1(O)CCCCC1)O2 (stereo not given)	-7.12% (inactive)
Cc1ccccc1C(OCCN(C)C)C1CCCCC1 (stereo not given)	18.1% (inactive)
O=C(NCCCn1ccnc1)Nc1ccc(Cl)cc1Cl	0.73% (inactive)
C[C@@H]1C[C@@H]2O[C@H]2/C=C\C=C\C(=O)Cc2c(Cl)c(O)cc(O)c2C(=O)O1	100% (active)
O=C(CCc1ccccc1)NCc1cccnc1	-1.64% (inactive)
Cc1ccc(NC(=O)c2ccn(C(=O)Nc3ccccc3)n2)c(C)c1	-1.05% (inactive)
Cc1cccc(N2CCN(c3ccc(C(N)=O)cc3[N+](=O)[O-])CC2)c1C	2.25% (inactive)
O=C(NCc1cccnc1)c1cn(-c2ccccc2)nc1-c1cccs1	1.01% (inactive)
Cc1cc(C)cc(OCC(=O)Nc2ccc(S(=O)(=O)Nc3ccccn3)cc2)c1	7.3% (inactive)
CC(=O)Nc1ccc(NC(=S)NC(=O)/C=C/c2ccccc2)cc1	-1.29% (inactive)
CCc1ccccc1NC(=O)Cc1cn(C)c2ccccc12	1.32% (inactive)
Cc1ccc2cc(C#N)c(NCCNC(=S)NCCCN3CCOCC3)nc2c1	1.99% (inactive)
CN1CCN(CCCNC(=O)c2cc3c(=O)oc4ccccc4c3s2)CC1	0.79% (inactive)

Compound	inhibition
Cc1cnc(C(=O)N2CCCC(C(=O)c3ccc(C(F)(F)F)cc3)C2)cn1 (stereo not given)	3.62% (inactive)
C/C(=N\NC(=O)c1cc2c(s1)CCC(C)C2)c1cccnc1 (stereo not given)	13% (inactive)
O=C(CN1CCN(Cc2ccc(F)cc2Cl)C1=O)NCc1cccs1	-13% (inactive)
COc1ccccc1NC(=S)NC(=O)C(C)C	-0.07% (inactive)
CC(=O)c1cccc(-n2nnnc2SCC(=O)NNC(=O)C2CCCCC2)c1	-7.09% (inactive)
Cc1nc2cc(NCc3cccs3)ccc2n1C	9.59% (inactive)
CC(=O)OC(COc1ccc(F)cc1)Cn1cnc2ccccc21 (stereo not given)	-0.28% (inactive)
S=C(Nc1cccc(Br)c1)N1CCn2cccc2C1c1cccnc1 (stereo not given)	91.2% (active)
O=C(NCc1cccnc1)c1nc(-c2cccs2)no1	4.89% (inactive)
Clc1ccc(C2=CSC3=Nc4cccc5cccc(c45)N23)cc1	99.4% (active)
CCOc1cccc(NC(=O)C2CCCN(S(=O)(=O)c3ccc(OC)cc3)C2)c1 (stereo not given)	30.8% (inactive)
CCCCC(=O)Nc1nc(C)c(-c2csc(Nc3ccc(Cl)cc3)n2)s1	27% (inactive)
CC1CC(C)(C)NC(=S)N1CCC(=O)N1CCN(Cc2ccccc2)CC1 (stereo not given)	0.54% (inactive)
Cc1cccc(C(=O)N2CCC(c3nc4ccccc4s3)CC2)c1	-2.51% (inactive)
COc1ccc(O)c(C(=O)c2cnc3c(c2)c(-c2ccc(F)cc2)c(C#N)c(=O)n3C)c1	52.4% (active)
CN1CCN(S(=O)(=O)c2cccc(C(=O)N3CCc4ccccc43)c2)CC1	7% (inactive)
CCCNC(=O)CN(Cc1ccccc1F)S(=O)(=O)c1ccc(C)cc1	100% (active)
CC(CC(=O)N1CCN(c2ccccc2)CC1)c1ccccc1 (stereo not given)	-5.82% (inactive)
Cc1nn(Cc2ccccc2)c(C)c1C(=O)NCCN1C(=O)S/C(=C\c2ccc(F)cc2)C1=O	-6.47% (inactive)
Cn1c(=NC(=O)c2ccc3c(c2)OCCO3)sc2cc(S(C)(=O)=O)ccc21	-9.12% (inactive)
CC(C)(C)NC(=O)c1cccc(NC(=O)Cc2ccc(Br)cc2)c1	94.5% (active)
Cc1ccc(-c2csc(-c3c[nH]c4ccccc34)n2)cc1	-3.69% (inactive)
CN1C(=O)/C(=C/c2ccc(C(=O)NC3CCCC3)cc2)Oc2ccccc21	-4.09% (inactive)
CCc1nnc(NC(=O)CCC(=O)NCc2ccccc2OC)s1	-6.69% (inactive)
CN1CCN(CC(=O)C23CC4CC(CC(C4)C2)C3)CC1	88.5% (active)

Compound	inhibition
Cc1ccc(C(=O)Nc2sc(Cc3ccc4c(c3)OCO4)c(C)c2C(N)=O)cc1	-6.82% (inactive)
COc1ccc(C2CC(c3ccc(Cl)cc3Cl)Nc3nc(N)nn32)cc1OC (stereo not given)	-5% (inactive)
S=C(NCc1ccco1)Nc1ccc2c(c1)OCCO2	-4.58% (inactive)
O=C(Nc1ccc2c(c1)CCC2)c1ccc(Br)s1	14.6% (inactive)
Cc1c(Cc2ccccc2)c(=O)oc2cc(OCC(N)=O)ccc12	-6.96% (inactive)
CN(CC(=O)Nc1ccccc1F)CC(=O)Nc1ccccc1Br	-4.41% (inactive)
Cc1ccc(CCCOC(=O)C[N+]2(C)CCCCC2)cc1	-3.49% (inactive)
O=C(COC(=O)Cn1cnc2ccccc2c1=O)NCc1ccccc1Cl	1.11% (inactive)
Cc1cc(C)n(-c2nc(C(F)(F)F)nc3ccccc23)n1	24.4% (inactive)
CC(=O)Cn1ncc(N2CCOCC2)c(Br)c1=O	5.25% (inactive)
Cc1nccn1CCCNC(=O)CC1C(=O)NCCN1Cc1ccc(Cl)c(F)c1 (stereo not given)	5.03% (inactive)
COCCCNC(=S)N1CCCC(c2nc3cc(C)c(C)cc3[nH]2)C1 (stereo not given)	0.93% (inactive)
COc1ccc2oc(=O)c(C(=O)N3CCCC3)cc2c1	-7.26% (inactive)
COc1ccc(C2=NO[C@@H]3C(=O)N(Cc4ccccc4)C(=O)[C@H]23)cc1OC	-2.75% (inactive)
Cc1cccc(OCCC(=O)Nc2cc(S(=O)(=O)N3CCCCC3)ccc2N2CCOCC2)c1	22% (inactive)
CCN(CCn1cccn1)C(=O)CC1C(=O)NCCN1Cc1cccc(OC)c1OC (stereo not given)	5.31% (inactive)
Cc1cc(CNCc2c(C(=O)N(C)Cc3ccccc3)nc3ccccn23)nn1C	0.26% (inactive)
O=c1c2ccccc2nc(CSc2nnnn2-c2ccccc2)n1-c1ccccc1	-5.4% (inactive)
CCn1cc(C(=O)NCCCN2CCCCCC2)c(=O)c2cc(S(=O)(=O)N3CCc4ccccc4C3)ccc21	89.7% (active)
CCOc1ccc(C(=O)NC(=S)Nc2ccc(NC(=O)C(C)C)cc2)cc1[N+](=O)[O-]	-7.33% (inactive)
Cc1cc(C)c(C#N)c(SCC(=O)Nc2ccccc2)n1	-5.68% (inactive)
CCC(=O)N(Cc1cc2ccccc2[nH]c1=O)c1ccc(OC)cc1	11.3% (inactive)
COc1ccc(CN2CCN(Cc3cn(C)nc3-c3ccccc3)CC2CCO)c(C)c1C (stereo not given)	-0.96% (inactive)
Cc1cc(C(F)F)n2nc(C(=O)Nc3ccc(S(=O)(=O)NC45CC6CC(CC(C6)C4)C5)cc3)nc2n1	99% (active)
COc1ccc(C2CC(c3cccs3)=NN2C(=O)COC(=O)c2cc3ccccc3cc2O)cc1OC (stereo not given)	58% (active)

Compound	inhibition
CC(=O)N(CN1C(=O)C2C3C=CC(C3)C2C1=O)c1cccc(Cl)c1 (stereo not given)	-6.29% (inactive)
COc1ccc(Br)cc1/C=N/Nc1ccc(Cl)c(C(=O)O)c1	-11.3% (inactive)
Cc1noc(C)c1S(=O)(=O)N(CC(=O)NCc1ccc(Cl)cc1)c1ccc2c(c1)OCO2	-4.31% (inactive)
N/C(=N\OC(=O)CCc1ccccc1)c1cccnc1	-5.44% (inactive)
O=C1CCCCC(=O)c2ccccc2N1	0.26% (inactive)
O=C(O)CCCc1ccccc1	-5.59% (inactive)
CC(=O)Nc1ccc(/C=N/NC(=O)c2cccs2)cc1	-2.65% (inactive)
Cn1cnnc1SCC(=O)NNC(=O)COc1ccc(Br)cc1	-4.37% (inactive)
Cc1cccc(-n2cnc(C(=O)NNC(=S)Nc3ccccc3)c2)n1	87% (active)
C[n+]1ccccc1C1CCCC/C1=N\Nc1ccc([N+](=O)[O-])cc1[N+](=O)[O-] (stereo not given)	-1.09% (inactive)
OC(COc1cccc(OCC(O)CN2CCCC2)c1)CN1CCCC1 (stereo not given)	-2.43% (inactive)
Cc1ccc(S(=O)(=O)/N=C(\N)c2ccc(F)cc2)cc1	-1.71% (inactive)
Cc1nc([N+](=O)[O-])c(NCCCO)n1Cc1ccccc1	10.7% (inactive)
CC(=O)Nc1ccc(OCCC[n+]2cccc(C(=O)[O-])c2)cc1	0.17% (inactive)
O=c1cc(CN2CCN(S(=O)(=O)/C=C/c3ccccc3)CC2)c2ccc(O)cc2o1	67.8% (active)
COC(=O)C1=C(C)Nc2ncnn2C1c1cccnc1 (stereo not given)	-4.12% (inactive)
Cc1c(Br)cc(C(=O)N2CCCCCC2)c(C)c1C	79% (active)
O=C(CN1C(=O)/C(=C\c2ccc(C(F)(F)F)cc2)Sc2ccccc21)NCc1ccco1	95.1% (active)
CCC1CCCCN1CCCNC(=O)c1cc2c(Cl)nc3ccccc3c2s1 (stereo not given)	100% (active)
O=C(Nc1nc(-c2ccc(-c3ccccc3)cc2)cs1)c1cnccn1	47.8% (inactive)
CC(NC(=S)NC1CCCCC1)C(c1ccccc1)N1CCOCC1 (stereo not given)	1.15% (inactive)
COc1ccc(/C=C2/SC(=O)N(CCCCCC(=O)Nc3ccccc3C(=O)O)C2=S)cc1	-8.92% (inactive)
CCn1c(CNc2ccc(OC)cc2)nnc1SCC(=O)c1ccc(OC)cc1	70.5% (active)
COc1cccc(NC(=O)CS(=O)(=O)c2cn(CC(=O)N3CCOCC3)c3ccccc23)c1	-7.03% (inactive)
COc1ccc(OC)c(-n2c(=S)[nH]c3cc(C(=O)N4CCCCC4)ccc3c2=O)c1	-7.75% (inactive)
